What all share (design): scale not given: direction of the effect not stated beside the values
The target in assay [1] is Protein translocase subunit SecA (Escherichia coli (strain K12)) (UniProt P10408). Nature of the assay: Assay to Identify E. coli SecA ATPase Inhibitors. It is filed as functional. Particulars: 30 µM.
The target of assay [2] is T1, Ubiquitin-activating enzyme e1, putative (Leishmania donovani (strain BPK282A1)) (UniProt E9BSI1).
T1 sequence (whole entry): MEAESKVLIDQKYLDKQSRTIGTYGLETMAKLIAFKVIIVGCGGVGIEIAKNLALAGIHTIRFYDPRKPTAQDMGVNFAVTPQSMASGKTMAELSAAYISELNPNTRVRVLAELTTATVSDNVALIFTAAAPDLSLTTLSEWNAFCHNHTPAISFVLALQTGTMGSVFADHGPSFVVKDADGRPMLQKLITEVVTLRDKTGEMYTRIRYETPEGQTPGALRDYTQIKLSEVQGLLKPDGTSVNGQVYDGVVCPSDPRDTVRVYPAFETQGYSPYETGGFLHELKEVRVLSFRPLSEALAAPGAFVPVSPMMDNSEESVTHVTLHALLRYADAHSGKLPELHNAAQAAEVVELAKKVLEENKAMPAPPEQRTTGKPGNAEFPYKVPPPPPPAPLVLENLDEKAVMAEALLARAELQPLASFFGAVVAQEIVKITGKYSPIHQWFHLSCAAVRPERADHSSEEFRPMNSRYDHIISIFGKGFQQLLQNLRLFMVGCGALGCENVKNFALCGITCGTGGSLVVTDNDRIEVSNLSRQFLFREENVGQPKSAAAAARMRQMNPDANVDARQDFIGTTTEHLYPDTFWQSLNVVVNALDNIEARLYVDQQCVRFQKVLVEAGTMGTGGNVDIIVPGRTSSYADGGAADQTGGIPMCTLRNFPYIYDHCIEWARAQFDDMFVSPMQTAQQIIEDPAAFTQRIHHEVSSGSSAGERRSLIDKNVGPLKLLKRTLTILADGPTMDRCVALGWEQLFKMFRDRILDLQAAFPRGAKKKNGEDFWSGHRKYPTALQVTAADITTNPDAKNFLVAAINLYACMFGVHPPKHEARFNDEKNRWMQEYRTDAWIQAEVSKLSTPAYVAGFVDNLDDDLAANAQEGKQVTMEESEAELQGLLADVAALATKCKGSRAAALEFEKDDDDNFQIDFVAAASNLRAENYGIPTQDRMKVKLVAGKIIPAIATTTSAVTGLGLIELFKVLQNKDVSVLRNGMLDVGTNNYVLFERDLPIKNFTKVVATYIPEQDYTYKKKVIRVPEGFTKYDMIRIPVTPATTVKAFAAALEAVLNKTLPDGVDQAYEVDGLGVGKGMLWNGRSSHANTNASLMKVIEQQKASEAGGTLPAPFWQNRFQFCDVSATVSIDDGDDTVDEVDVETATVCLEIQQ
Nature of the assay: Leishmania donovani Ubiquitin Activating Enzyme (LdE1). Particulars: 30 µM. It is filed as functional.

Assay [3] addresses Sialic acid-binding Ig-like lectin 9 (Homo sapiens) (UniProt Q9Y336). Put plainly: Hs-Siglec9 ALPHAscreen SOP 20170721. Particulars: 10 µM. In general terms: In Alpha technology, singlet oxygen from a donor bead excites a nearby acceptor bead.
The next assay relates to Trypanosoma cruzi. Put plainly: Trypanosoma cruzi phosphomannomutase and mannose-1-phosphate guanylyltransferase assay. It is filed as functional. The settings on record: 10 µM.
The target in assay [4] is T2, Arginase-2, mitochondrial (Homo sapiens) (UniProt P78540).
T2 sequence (whole entry): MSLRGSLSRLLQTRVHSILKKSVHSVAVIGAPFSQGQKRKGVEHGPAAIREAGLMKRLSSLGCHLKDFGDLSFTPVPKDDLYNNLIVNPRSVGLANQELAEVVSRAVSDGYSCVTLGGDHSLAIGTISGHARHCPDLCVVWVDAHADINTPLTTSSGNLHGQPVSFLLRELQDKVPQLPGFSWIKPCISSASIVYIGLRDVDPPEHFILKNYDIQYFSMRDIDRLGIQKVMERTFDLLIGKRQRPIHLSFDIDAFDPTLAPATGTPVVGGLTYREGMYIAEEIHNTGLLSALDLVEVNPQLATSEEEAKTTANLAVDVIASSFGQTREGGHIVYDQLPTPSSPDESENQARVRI
Put plainly: in vitro enzyme assay to detect the production of urea directly proportional to the activity of Arginase II. Further: in the data most compounds retested in dose-response had high values. Type of assay: functional. Particulars: 33.3 µM.

Assay [5] deals with T3, Proteasome subunit beta (Trypanosoma cruzi) (UniProt O96673).
T3 sequence (whole entry): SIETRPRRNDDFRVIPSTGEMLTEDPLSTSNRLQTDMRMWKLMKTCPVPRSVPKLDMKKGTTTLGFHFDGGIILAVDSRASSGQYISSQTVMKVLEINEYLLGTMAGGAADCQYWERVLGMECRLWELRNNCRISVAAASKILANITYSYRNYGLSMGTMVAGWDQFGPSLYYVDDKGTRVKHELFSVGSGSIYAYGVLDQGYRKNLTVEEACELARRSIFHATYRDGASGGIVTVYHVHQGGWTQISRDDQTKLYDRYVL
Nature of the assay: Trypanosoma cruzi proteasome chymotrypsin-like activity (TcProtChymo) assay. Further: in the data most compounds retested in dose-response had high values. It is filed as functional. The settings on record: 9.37 µM.

The species named for a further assay is Homo sapiens. Nature of the assay: To identify inhibition of the IFN signalling (Jak-Stat) pathway via expression of an eGFP reporter gene under the control of an IFN-stimulated response element (ISRE) containing MxA promoter. It is filed as functional. The settings on record: 30 µM. For orientation: Reporter assays use an easily measured gene product as a stand-in for the process of interest.

In assay [6] the target is T4, Tyrosyl-tRNA synthetase, putative (Trypanosoma cruzi (strain CL Brener)) (UniProt Q4DSP6).
T4 sequence (whole entry): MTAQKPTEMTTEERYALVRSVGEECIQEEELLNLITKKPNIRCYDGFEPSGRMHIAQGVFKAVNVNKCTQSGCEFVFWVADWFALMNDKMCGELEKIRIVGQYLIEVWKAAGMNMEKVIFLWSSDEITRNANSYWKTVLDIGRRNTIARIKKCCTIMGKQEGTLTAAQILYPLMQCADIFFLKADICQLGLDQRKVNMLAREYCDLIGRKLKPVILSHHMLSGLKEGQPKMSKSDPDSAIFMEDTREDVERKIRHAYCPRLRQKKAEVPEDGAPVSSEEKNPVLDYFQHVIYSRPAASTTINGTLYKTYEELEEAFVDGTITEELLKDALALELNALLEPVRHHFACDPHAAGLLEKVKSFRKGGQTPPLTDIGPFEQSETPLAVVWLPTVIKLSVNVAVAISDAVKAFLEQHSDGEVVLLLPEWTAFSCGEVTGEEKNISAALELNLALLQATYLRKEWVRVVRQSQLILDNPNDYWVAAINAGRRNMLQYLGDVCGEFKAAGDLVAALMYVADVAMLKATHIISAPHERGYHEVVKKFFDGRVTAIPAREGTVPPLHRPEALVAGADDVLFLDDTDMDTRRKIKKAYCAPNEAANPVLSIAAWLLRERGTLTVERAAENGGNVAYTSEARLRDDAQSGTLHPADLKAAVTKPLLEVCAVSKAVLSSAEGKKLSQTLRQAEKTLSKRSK
Put plainly: Trypanosoma cruzi tyrosyl tRNA synthetase (TcYRS) _High Tyrosine SOP. Further: in the data most compounds retested in dose-response had high values. It is filed as functional. The settings on record: 30 µM.

Assay [7] addresses T4, Tyrosyl-tRNA synthetase, putative (Trypanosoma cruzi (strain CL Brener)). Nature of the assay: Trypanosoma cruzi tyrosyl tRNA synthetase (TcYRS) SOP. The settings on record: 30 µM. Type of assay: functional.
The target of assay [8] is Chromo domain-containing protein 1 (Saccharomyces cerevisiae (strain ATCC 204508 / S288c) (Baker's yeast)) (UniProt P32657). Put plainly: ScCHD-1 Enzyme Inhibition Assay. Further: in the data most compounds retested in dose-response had high values. The settings on record: 30 µM. Type of assay: functional.
Sequence of Chromo domain-containing protein 1 (Saccharomyces cerevisiae (strain ATCC 204508 / S288c) (Baker's yeast)) (P32657 whole entry, the tested form may be a part): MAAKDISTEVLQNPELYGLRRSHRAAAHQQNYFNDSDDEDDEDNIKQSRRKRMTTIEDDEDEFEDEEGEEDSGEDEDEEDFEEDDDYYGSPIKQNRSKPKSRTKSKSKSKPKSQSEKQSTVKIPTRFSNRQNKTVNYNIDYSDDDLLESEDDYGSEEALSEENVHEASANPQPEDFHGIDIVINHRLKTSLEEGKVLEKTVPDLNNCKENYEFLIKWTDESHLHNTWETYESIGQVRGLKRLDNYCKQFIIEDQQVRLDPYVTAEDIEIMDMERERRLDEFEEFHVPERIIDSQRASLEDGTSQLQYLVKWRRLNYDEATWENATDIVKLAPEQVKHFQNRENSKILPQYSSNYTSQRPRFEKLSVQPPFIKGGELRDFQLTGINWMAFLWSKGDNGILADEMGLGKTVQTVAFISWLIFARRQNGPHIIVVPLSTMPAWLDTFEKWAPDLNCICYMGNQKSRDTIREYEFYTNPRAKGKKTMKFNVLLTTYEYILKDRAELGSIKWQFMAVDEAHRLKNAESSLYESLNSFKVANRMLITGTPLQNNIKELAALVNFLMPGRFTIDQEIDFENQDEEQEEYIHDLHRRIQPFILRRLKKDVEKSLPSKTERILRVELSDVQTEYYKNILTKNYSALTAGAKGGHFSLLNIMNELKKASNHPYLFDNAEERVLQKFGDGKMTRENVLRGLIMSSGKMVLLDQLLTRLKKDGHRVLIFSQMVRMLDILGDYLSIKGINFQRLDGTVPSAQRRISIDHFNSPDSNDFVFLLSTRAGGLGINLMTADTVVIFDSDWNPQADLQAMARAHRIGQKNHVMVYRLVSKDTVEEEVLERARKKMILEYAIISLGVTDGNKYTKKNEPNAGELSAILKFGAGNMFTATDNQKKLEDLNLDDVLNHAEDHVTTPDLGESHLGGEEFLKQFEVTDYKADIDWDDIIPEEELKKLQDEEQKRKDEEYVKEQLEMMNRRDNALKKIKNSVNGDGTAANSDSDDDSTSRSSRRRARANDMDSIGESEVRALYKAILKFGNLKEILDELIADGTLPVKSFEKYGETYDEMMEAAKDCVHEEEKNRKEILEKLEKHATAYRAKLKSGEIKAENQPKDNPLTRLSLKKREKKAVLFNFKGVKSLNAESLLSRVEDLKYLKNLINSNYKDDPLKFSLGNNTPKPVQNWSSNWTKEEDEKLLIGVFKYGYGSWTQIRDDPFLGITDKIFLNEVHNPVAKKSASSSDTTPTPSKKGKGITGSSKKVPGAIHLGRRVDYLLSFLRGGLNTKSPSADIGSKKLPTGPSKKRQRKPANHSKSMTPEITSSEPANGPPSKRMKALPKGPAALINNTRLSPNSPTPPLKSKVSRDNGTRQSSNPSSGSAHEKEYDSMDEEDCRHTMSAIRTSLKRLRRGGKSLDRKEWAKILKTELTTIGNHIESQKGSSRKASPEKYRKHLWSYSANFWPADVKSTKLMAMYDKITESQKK

For part of these data: Entries with a potency or affinity are not part of this list.

Sequence of Protein translocase subunit SecA (Escherichia coli (strain K12)) (P10408 whole entry): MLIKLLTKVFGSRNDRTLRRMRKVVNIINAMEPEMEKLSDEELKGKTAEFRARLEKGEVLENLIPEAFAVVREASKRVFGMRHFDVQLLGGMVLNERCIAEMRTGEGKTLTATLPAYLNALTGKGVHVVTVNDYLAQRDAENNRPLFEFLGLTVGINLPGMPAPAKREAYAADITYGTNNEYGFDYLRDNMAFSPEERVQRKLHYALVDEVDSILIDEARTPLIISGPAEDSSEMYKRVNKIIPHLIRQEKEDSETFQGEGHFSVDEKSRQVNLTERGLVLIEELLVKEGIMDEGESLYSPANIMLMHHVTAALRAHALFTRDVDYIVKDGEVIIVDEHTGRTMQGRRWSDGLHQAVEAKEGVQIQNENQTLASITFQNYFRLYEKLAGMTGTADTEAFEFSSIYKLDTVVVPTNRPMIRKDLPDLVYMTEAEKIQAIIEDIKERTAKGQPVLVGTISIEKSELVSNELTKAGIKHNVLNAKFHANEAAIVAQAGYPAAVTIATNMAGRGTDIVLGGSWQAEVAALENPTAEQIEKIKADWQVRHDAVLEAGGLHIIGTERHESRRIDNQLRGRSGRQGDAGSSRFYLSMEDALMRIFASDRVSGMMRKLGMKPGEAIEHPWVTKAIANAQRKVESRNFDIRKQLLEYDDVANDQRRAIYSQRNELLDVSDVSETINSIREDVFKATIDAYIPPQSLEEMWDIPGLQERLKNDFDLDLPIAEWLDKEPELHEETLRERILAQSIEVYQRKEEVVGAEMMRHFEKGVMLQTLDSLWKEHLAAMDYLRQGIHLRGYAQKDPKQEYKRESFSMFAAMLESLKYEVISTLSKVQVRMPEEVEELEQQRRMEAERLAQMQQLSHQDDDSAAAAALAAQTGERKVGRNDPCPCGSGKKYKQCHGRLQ
Sequence of Sialic acid-binding Ig-like lectin 9 (Homo sapiens) (Q9Y336 whole entry): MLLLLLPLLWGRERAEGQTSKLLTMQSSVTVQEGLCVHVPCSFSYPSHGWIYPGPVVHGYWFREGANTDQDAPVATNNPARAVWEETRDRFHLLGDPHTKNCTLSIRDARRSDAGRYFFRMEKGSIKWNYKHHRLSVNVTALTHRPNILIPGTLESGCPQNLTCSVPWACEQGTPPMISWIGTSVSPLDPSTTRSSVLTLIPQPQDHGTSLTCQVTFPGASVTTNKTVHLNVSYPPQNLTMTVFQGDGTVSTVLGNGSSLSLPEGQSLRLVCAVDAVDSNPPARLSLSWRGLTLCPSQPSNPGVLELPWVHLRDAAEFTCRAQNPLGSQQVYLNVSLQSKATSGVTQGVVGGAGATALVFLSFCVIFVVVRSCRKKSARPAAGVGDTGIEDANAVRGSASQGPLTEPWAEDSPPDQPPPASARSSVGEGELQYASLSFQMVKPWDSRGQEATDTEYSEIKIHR

As for `COc1ccc(CN2CCC3(CC2)CCN(CC2CC2)C3=O)cc1`, the Percent Effect was -3.5% in [1]; 19.5% in [2]; 0.146% in assay [3]; -3.56% with Trypanosoma cruzi; 4.57% in assay [4]; 3.18% in assay [5]. In addition, the Percent Effect in the assay listed under Homo sapiens is 4.44%; in assay [6], 4.83%; in assay [7], 2.5%; in [8], -2.76%.
Turning to `CCc1nc(C2CCCN2C(=O)c2ccc3c(c2)nc(C)n3C)no1` (stereo not given), the Percent Effect in assay [1] is -0.423%; in assay [2], -2.67%; in assay [3] it was 4.72%; in the assay on Trypanosoma cruzi, -2.41%; in assay [4] it was 1.77%; in [5], 3.31%. Further, the Percent Effect in the assay filed under Homo sapiens is 7.34%; in assay [6], 1.58%; in [7], 0%; in assay [8], -6.99%.
`CCOCCN1CCCC(c2cc(C(N)=O)[nH]n2)C1` (stereo not given): the Percent Effect in assay [1] is -1.61%; in [2], 0%; in [3], 5.24%; in the assay with Trypanosoma cruzi it was -4.22%; in assay [4] it was 3.99%; in [5], 8.06%. The Percent Effect in the assay listed under Homo sapiens is 13.9%; in assay [6], 3.68%; in assay [7], 7.69%; in [8], -5.54%.
Consider `Fc1cccnc1CN1CCCCC1c1ccn2ccnc2n1` (stereo not given), for which the Percent Effect in [1] is -5.06%; in [2], 22.7%; in [3], -2.65%; with Trypanosoma cruzi, 1.77%; in [4] it was -1.33%; in [5], 11.8%. Moreover, the Percent Effect in the assay listed under Homo sapiens is 14%; in assay [6], 8.47%; in assay [7], 22.5%; in assay [8] it was -27.9%.
As to `Cc1noc(C2CCN(C(=O)c3ccc(NC4CC4)nc3)CC2)n1`, the Percent Effect was -3.73% in assay [1]; 20.5% in [2]; -12.9% in [3]; 4.6% in the assay on Trypanosoma cruzi; 1.64% in [4]; 11.3% in assay [5]. Moreover, the Percent Effect is 11.4% in the assay filed under Homo sapiens, 2.39% in assay [6], 20.5% in assay [7] and -6.59% in assay [8].
With `Cn1cc(C(=O)N2CCC(Cc3nccs3)CC2)cn1`, the Percent Effect is 0.12% in [1]; 6.67% in assay [2]; -7.82% in assay [3]; -4.54% with Trypanosoma cruzi; -1.33% in [4]; 6.73% in assay [5]. Besides, the Percent Effect in the assay listed under Homo sapiens is 15%; in assay [6] it was 4.23%; in [7], 0%; in assay [8] it was -28.5%.
For `CCn1nc2c(cc1=O)CN(Cc1nc(-c3ccccn3)no1)CC2`, the Percent Effect in [1] was -4.5%; in [2], 12.8%; in assay [3], -6.79%; with Trypanosoma cruzi, -0.469%; in assay [4], -2.87%; in assay [5], 14.1%. In addition, the Percent Effect in the assay listed under Homo sapiens was found to be 28.1%; in assay [6], 0.478%; in [7], 6.02%; in [8], 0.402%.
As to `CN1CCN(CCO)C(=O)C12CCN(Cc1ccsc1)CC2`, the Percent Effect in assay [1] is -2.2%; in assay [2] it was 9.09%; in assay [3] it was -2.51%; in the assay with Trypanosoma cruzi it was -1.88%; in assay [4], 1.83%; in [5], 13.5%. Also, the Percent Effect in the assay filed under Homo sapiens is -2.12%; in [6] it was 3.87%; in assay [7], 12.5%; in assay [8] it was -7.99%.
`Cn1cc(-c2nc(CNCCn3cccn3)cs2)cn1`: the Percent Effect was 3.44% in assay [1]; 10.3% in [2]; -15.7% in assay [3]; -6.67% in the assay on Trypanosoma cruzi; -0.41% in [4]; 16% in assay [5]. Further, the Percent Effect in the assay listed under Homo sapiens is 32.9%; in [6] it was 8.13%; in assay [7] it was 13.2%; in [8] it was 27.9%.
On to `CC(C)CN1CCC2(CCN(Cc3ccoc3)CC2)C1=O`, for which the Percent Effect in [1] is -1.85%; in [2], 27.3%; in assay [3] it was 3.42%; in the assay on Trypanosoma cruzi, 3.94%; in assay [4] it was -4.57%; in assay [5], 19.7%. Further, the Percent Effect was -0.618% in the assay filed under Homo sapiens, 10.6% in assay [6], 12.5% in assay [7] and -9.31% in [8].
For `OC(CN1CCOCC1)CN1CCc2c(ncn2C2CC2)C1` (stereo not given), the Percent Effect in assay [1] is -2.85%; in assay [2] it was 26.7%; in assay [3], -6.52%; in the assay on Trypanosoma cruzi, -1.21%; in assay [4], -4.88%; in assay [5], 14.3%. In addition, the Percent Effect was 17.9% in the assay listed under Homo sapiens, 1.58% in [6], 7.69% in [7] and -10.6% in [8].
As to `Cc1cnn(CC2CCCN2C(=O)c2cc(Cl)ccc2F)c1` (stereo not given), the Percent Effect is -1.32% in assay [1]; 2.6% in [2]; -6.93% in assay [3]; -0.933% in the assay with Trypanosoma cruzi; 5.12% in assay [4]; 4.91% in assay [5]. Besides, the Percent Effect in the assay filed under Homo sapiens was 10.8%; in [6], -1.96%; in assay [7], -2.35%; in [8] it was 2.99%.

The record behind these values is ChEMBL document CHEMBL3988442, “University of Dundee, Small-Polar-MMV Screening Library” (2021).
